Source: PubChem
An excerpt weighted towards active compounds, which were near 2.8% of everything screened.
PG9 Ab binder: binders of HIV-1 gp120 antibody PG9, primary screen, biochemical, TR-FRET | TR-FRET gp120-PG9 antibody binding | inhibition, % at 6.7 µM | actives 0.43% (n = 360,000); in the data active means inhibition above about 8.5%
PP1 inh: PP1-alpha phosphatase inhibitors, primary screen, counter-screen for PP5 inhibitor project, biochemical, fluorescence, OMFP substrate, single point; Serine/threonine-protein phosphatase PP1-alpha catalytic subunit (Homo sapiens), P62136; purified PP1alpha; inhibition, % at 6.7 µM; actives 0.9% (n = 320,000); AID 2235, 2010;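 active means inhibition above the mean inhibition of all tested compounds plus 3 SD, computed separately for each screening campaign, cut at about 15% in these data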
Target sequence (P62136 whole entry, looked up): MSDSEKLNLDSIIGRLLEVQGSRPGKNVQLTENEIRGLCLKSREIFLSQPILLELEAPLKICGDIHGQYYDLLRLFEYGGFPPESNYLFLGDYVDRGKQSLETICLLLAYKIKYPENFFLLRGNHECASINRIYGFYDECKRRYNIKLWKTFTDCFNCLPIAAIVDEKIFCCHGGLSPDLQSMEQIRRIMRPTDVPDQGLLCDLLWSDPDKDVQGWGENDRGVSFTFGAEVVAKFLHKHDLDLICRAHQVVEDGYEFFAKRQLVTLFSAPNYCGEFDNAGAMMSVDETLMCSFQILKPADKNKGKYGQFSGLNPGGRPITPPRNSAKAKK
Rev-erbA mod: modulators of Rev-erb alpha DNA binding, primary screen, biochemical, FITC-DNA, fluorescence polarization, uHTS; Nuclear receptor subfamily 1 group D member 1 (Homo sapiens), P20393; Rev-erbα–FITC-DNA binding, 90 min; activity, % at 10 µM; actives 0.79% (n = 370,000);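 active means activity above about 14%, limit read from the data; passing the limit was not always enough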;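 further: 0% = DMSO wells with 35 nM protein and 100% = DMSO wells with 750 nM protein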
PP5 primary: PP5 phosphatase inhibitors, primary screen, biochemical, fluorescence | Serine/threonine-protein phosphatase 5 (Homo sapiens), P53041 | purified PP5c, OMFP substrate fluorescence | inhibition, % at 6.7 µM | actives 0.18% (n = 320,000);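 active means inhibition above the campaign's mean inhibition across all tested compounds plus 3 SD, cut at about 9.5% in these data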;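 further: 0% = DMSO only and 100% = 100 µM cantharidin control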
proKLK7 act: proKLK7 zymogen activators, primary screen, biochemical, fluorescence intensity | purified proKLK7, EDANS-DABCYL substrate fluorescence; 100% is mature enzyme control, 0% vehicle | activation, % at 7 µM | actives 0.9% (n = 370,000);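 active means activation above the mean of all tested compounds plus 3 SD, computed per campaign excluding outliers beyond control limits, cut at about 13% in these data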
Target sequence (P49862 whole entry, looked up): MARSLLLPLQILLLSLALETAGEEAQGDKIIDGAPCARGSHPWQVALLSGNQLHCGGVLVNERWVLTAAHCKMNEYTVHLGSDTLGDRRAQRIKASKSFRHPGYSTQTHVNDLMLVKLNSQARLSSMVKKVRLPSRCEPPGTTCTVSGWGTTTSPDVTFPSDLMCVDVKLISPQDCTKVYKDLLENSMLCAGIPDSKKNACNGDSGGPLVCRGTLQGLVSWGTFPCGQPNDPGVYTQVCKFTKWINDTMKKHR
GASC-1 inh: inhibitors of GASC-1 histone demethylase, primary screen, biochemical, fluorescence, DELFIA europium | inhibition, % at 2.35 µM | GST-JMJD2C(1-420) H3K9me3 demethylation | actives 0.069% (n = 330,000);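 active means more than half of a compound's replicate wells show inhibition beyond 50%, single wells judged on their own value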;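 further: signal counts dimethyl H3K9 product captured on neutravidin plate; 0% = median of DMSO wells and 100% = 0.3 times that DMSO median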
PG9 binder conf: binders of anti-gp120 antibody PG9, confirmation, biochemical, TR-FRET | shares compounds with PG9 Ab binder | TR-FRET PG9 antibody binding | inhibition, % at 6.7 µM | actives 90% (n = 1,500); in the data active means inhibition above about 9%
PGV04 counter: binders of control antibody PGV04, counter-screen for PG9 antibody binder project, biochemical, TR-FRET, distinct HIV envelope site; shares compounds with PG9 Ab binder; TR-FRET PGV04 antibody-gp120 binding; inhibition, % at 6.7 µM; actives 95% (n = 1,500); AID 651604, 2012; in the data active means inhibition above about 9.5%
Active calls of the source: *.

Results for COC(=O)[C@]12C[C@H](CC(=O)NCCCCc3ccccc3)C(=O)N(Cc3cccc4ccccc34)C1=C[C@H](C1CCCC1)O[C@@H]2C ?
Rev-erbA mod: -0.5; proKLK7 act: 0.0

What do the screens show for `Cc1ccc(C(=O)C2=C(O)C(=O)N(Cc3cccnc3)C2c2ccc(OC(C)C)cc2)o1` (stereo not drawn)?
PG9 Ab binder: 35.4*; PP1 inh: 19.9*; Rev-erbA mod: 2.1; PP5 primary: -0.5; proKLK7 act: 0.5; GASC-1 inh: -1.2; PG9 binder conf: 43.9*; PGV04 counter: 49.9*

What do the screens show for `COC(=O)c1cc(Br)c(=O)n(-c2cccc(F)c2)c1`?
PG9 Ab binder: 11.4*; PP1 inh: -1.9; Rev-erbA mod: 5.2; PP5 primary: 1.4; proKLK7 act: 0.0; GASC-1 inh: 6.3; PG9 binder conf: 19.2*; PGV04 counter: 23.3*

How did CCCC1CCC2(CCCN2CCOC(=O)Nc2ccccc2)CC1 (stereo not drawn) do in these assays?
Rev-erbA mod: 1.9

Results for COc1ccc(CCNC(=O)c2cc3c(=O)n4ccccc4nc3n(CCCN3CCOCC3)c2=N)cc1 ?
PG9 Ab binder: 0.8; PP1 inh: 0.0; Rev-erbA mod: -14.8; PP5 primary: 1.5; proKLK7 act: -0.1; GASC-1 inh: -2.4

How did Cc1nc(SCC(=O)Nc2nccs2)c(C#N)c(C)c1C do in these assays?
PG9 Ab binder: 33.3*; PP1 inh: -0.6; Rev-erbA mod: 11.5; PP5 primary: 2.7; proKLK7 act: 7.6; GASC-1 inh: 10.0; PG9 binder conf: 43.6*; PGV04 counter: 66.1*

What do the screens show for `N#Cc1c(N)c(C#N)c(-c2ccc3c(c2)OCO3)c2c1CCCC2`?
PG9 Ab binder: 11.2*; PP1 inh: -5.6; Rev-erbA mod: 12.7; PP5 primary: 1.6; proKLK7 act: -0.2; GASC-1 inh: 0.7; PG9 binder conf: 10.0*; PGV04 counter: 23.0*

How did COC(=O)[C@]1(C#N)CC(=O)N(C)[C@@H]1c1ccccc1 do in these assays?
Rev-erbA mod: 2.4; proKLK7 act: -0.3

Results for CCN(C(=O)[C@@H](C1CC1)[C@@H](O)c1ccc(C(C)=O)cc1)c1ccccc1 ?
Rev-erbA mod: -0.8; proKLK7 act: -0.1

Results for Cc1ccc2cc(C#N)c(NCc3ccccc3)nc2c1 ?
PG9 Ab binder: 34.6*; PP1 inh: -1.1; Rev-erbA mod: -0.5; PP5 primary: -0.6; proKLK7 act: -3.4; GASC-1 inh: 5.2; PG9 binder conf: 30.1*; PGV04 counter: 55.0*

Results for C[C@@H]1[C@@H](O)C[C@]2(C[C@@H](O)c3ccccc3O2)O[C@H]1c1ccccc1 ?
Rev-erbA mod: 8.0; proKLK7 act: 0.2

How did CCC(=O)OCC(=O)C1(OC(=O)CC)C(C)CC2C3CCC4=CC(=O)C=CC4(C)C3(Cl)C(O)CC21C (stereo not drawn) do in these assays?
Rev-erbA mod: 6.8

Results for CCOC(=O)c1c(C)[nH]c(C(=O)CSc2nccc(C)n2)c1C ?
PG9 Ab binder: 21.9*; PP1 inh: -8.1; Rev-erbA mod: 9.1; PP5 primary: 3.1; proKLK7 act: 0.1; GASC-1 inh: -5.8; PG9 binder conf: 24.0*; PGV04 counter: 40.8*

How did O=c1[nH]n(-c2cccc3cccnc23)c(=O)c2ccccc12 do in these assays?
PG9 Ab binder: -0.7; PP1 inh: -1.4; Rev-erbA mod: -1.1; PP5 primary: 0.8; proKLK7 act: 2.2; GASC-1 inh: 0.3

Results for Cc1ccc(NC(=O)Cn2cc(S(=O)(=O)c3ccccc3)c(=O)c3cc(F)ccc32)cc1 ?
PG9 Ab binder: 3.9; PP1 inh: -0.3; Rev-erbA mod: 24.6; PP5 primary: -2.1; proKLK7 act: -0.4; GASC-1 inh: -4.2

What do the screens show for `CC(C)n1nnnc1C1(C)CSCC(=O)N1Cc1cccc(F)c1` (stereo not drawn)?
Rev-erbA mod: 0.2; proKLK7 act: 0.0

What do the screens show for `CCOC(=O)c1ccc(NC(=O)OC[C@@H]2CSCCS(=O)(=O)N2)cc1`?
PG9 Ab binder: -1.2; Rev-erbA mod: -2.0; proKLK7 act: 0.1

Results for CCOc1cc(OCC)cc(C(=O)NCc2ccco2)c1 ?
PG9 Ab binder: 8.9*; PP1 inh: -4.0; Rev-erbA mod: -5.8; PP5 primary: 4.2; proKLK7 act: 0.0; GASC-1 inh: 13.0; PG9 binder conf: 4.6; PGV04 counter: 5.5

What do the screens show for `Cc1[nH]c2ccccc2c1CC(=O)Nc1ccc(Nc2cccnc2)c(-c2ccc(C(C)(C)C)cc2)c1`?
PG9 Ab binder: -1.0; Rev-erbA mod: 4.3; proKLK7 act: 0.0

Results for Cc1cc(NC(=O)CSc2nc(-c3ccccc3)c(C#N)c(=O)[nH]2)no1 ?
PG9 Ab binder: 17.8*; PP1 inh: 2.0; Rev-erbA mod: 3.0; PP5 primary: 0.8; proKLK7 act: 0.5; GASC-1 inh: -0.1; PG9 binder conf: 28.2*; PGV04 counter: 34.8*

Results for Cn1cc(Cl)c(-c2n[nH]c(=S)n2-c2ccccc2)n1 ?
PG9 Ab binder: 16.1*; PP1 inh: -0.3; Rev-erbA mod: 3.7; PP5 primary: -0.2; proKLK7 act: -0.5; GASC-1 inh: 3.4; PG9 binder conf: 14.7*; PGV04 counter: 17.0*

How did O=C(CCS(=O)(=O)c1ccccc1)Nc1ccc(-c2nc3ccccc3s2)c(O)c1 do in these assays?
PG9 Ab binder: 26.2*; PP1 inh: -5.3; Rev-erbA mod: 8.5; PP5 primary: -0.6; proKLK7 act: -57.8; GASC-1 inh: 6.9; PG9 binder conf: 22.3*; PGV04 counter: 50.8*

Results for Cc1cc2sc(C(=O)O)c(C)c2s1 ?
PG9 Ab binder: 16.4*; PP1 inh: -1.0; Rev-erbA mod: 6.0; PP5 primary: 0.9; proKLK7 act: 0.4; GASC-1 inh: 13.0; PG9 binder conf: 20.8*; PGV04 counter: 27.6*
